About 83,000 compounds went through this panel and 20% of them were active in at least one assay; those are over-represented in the sample as a whole.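 The test compound was applied at a single concentration to cells in 96-well plates for 48 hours, and percent growth was recorded.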 Unmarked numbers belong to inactive results. Activity calls are given as the source filed them. The calls were made as follows: active = growth percent below 10; inactive = the rest.
Legend:
Assay in all cases: NCI-60 one-dose screen, 48 h (100 = growth as untreated, 0 = no growth, -100 = all killed)
Details in all cases: 10 µM unless noted
RPMI-8226 leukemia = system: RPMI-8226 leukemia
OVCAR-8 ovarian = system: OVCAR-8 ovarian
OVCAR-5 ovarian = system: OVCAR-5 ovarian
OVCAR-4 ovarian = system: OVCAR-4 ovarian
IGROV1 ovarian = system: IGROV1 ovarian
OVCAR-3 ovarian = system: OVCAR-3 ovarian
HS 578T breast = system: HS 578T breast
NCI/ADR-RES ovarian = system: NCI/ADR-RES ovarian
T-47D breast = system: T-47D breast
SK-OV-3 ovarian = system: SK-OV-3 ovarian

Row | SMILES | growth (RPMI-8226 leukemia) | growth (OVCAR-8 ovarian) | growth (OVCAR-5 ovarian) | growth (OVCAR-4 ovarian) | growth (IGROV1 ovarian) | growth (OVCAR-3 ovarian) | growth (HS 578T breast) | growth (NCI/ADR-RES ovarian) | growth (T-47D breast) | growth (SK-OV-3 ovarian)
1 | COc1ccc(-c2nc3sccn3c2-c2ccnc(S(C)(=O)=O)n2)cc1 | 86.5% | 111% | 96.7% | 80.4% | 37.9% | 84.3% | 94.3% | 104% | 36.4% | 
2 | Cc1cc(Cl)ccc1Nc1nc(C(F)(F)F)ccc1C(=O)NCC(=O)N/N=C/c1c(Cl)cccc1Cl | -20.6% (active) | 73.4% | 87.8% | 86.4% | 35.4% |  |  | 77% | 51.9% | 
3 | CCCCSc1cc(C)nc(N)n1 | 73.4% | 107% | 94% | 98.1% | 100% | 103% |  | 95% | 96.4% | 
4 | COC(=O)[C@]12CC[C@@H](C)[C@H](C)[C@@H]1C1=CC[C@@H]3[C@@]4(C)C=C(O)C(=O)[C@@]5(C)COC(=C54)C[C@@]3(C)[C@]1(C)CC2 | -56.5% (active) | -20.5% (active) | -26.9% (active) | -39.1% (active) | -23.5% (active) | -92% (active) | -18.8% (active) | -42.8% (active) | -25.8% (active) | 
5 | CCN(CC)CCOc1ccc(C2=C(c3ccccc3)CCc3cc(OC)ccc32)cc1 | -64.7% (active) | 46.6% | 22.2% | 52.3% |  |  | -6.19% (active) | -26.1% (active) | 25% | 68.9%
6 | Clc1ncn[nH]1 | 102% | 92% | 107% | 100% | 105% | 105% | 106% | 106% | 99.5% | 
7 | OCCOc1c(Cl)cc(Cl)cc1Cl | 119% | 104% | 92.6% | 98.1% | 115% | 118% | 98.4% | 102% | 109% | 
8 | O=C1c2ccccc2C(=O)c2c1cccc2-n1nnc2ccccc21 | 59.8% | 102% | 105% | 97.5% | 82.9% | 115% | 94.2% | 107% | 93.5% | 
9 | CCN(CC)CCCCNc1c2ccccc2[n+](C)c2c1[nH]c1ccccc12 | -42.6% (active) | -11.9% (active) | -5.18% (active) | -2.34% (active) | -34.2% (active) |  | -48.1% (active) | 86.5% | -11.7% (active) | 
10 | COc1ccc2c(c1)C(=O)c1c-2c(=O)n(CCCCCCC(=O)NO)c2ccccc12 | -2.83% (active) | 7.33% (active) | -4.52% (active) | 4.23% (active) | -34.9% (active) | -19.6% (active) | -2.26% (active) | -14.1% (active) | -11.8% (active) | 
11 | NC(=O)c1ccccc1NC(=O)c1ccccc1Cl | 85% | 99.4% | 108% | 98.3% | 96% | 109% | 108% | 115% | 96.4% | 
12 | O=C1/C(=C/c2ccc([N+](=O)[O-])s2)Oc2ccc(Br)cc21 | -6.04% (active) | -6.92% (active) | -66.8% (active) |  | -45.9% (active) | -65.3% (active) | 16.2% | -31.2% (active) | -55.7% (active) | -34.3% (active)
13 | NC(=O)SCC(=O)Nc1ccccc1-c1ccccc1 | 99.8% | 111% | 104% | 111% | 133% |  |  | 106% | 132% | 
14 | Cc1nn(-c2ccccc2)c2c1oc(=O)c1cc(Cl)ccc12 | 101% | 101% | 111% |  | 86.5% | 85.8% | 175% | 108% | 105% | 106%
15 | O=C(O)C(=O)O | 94.4% | 75.8% | 56.8% |  |  | 114% | 100% | -36.5% (active) | 94.4% | 95.7%
16 | COc1ccc(-c2c(N)noc2-c2cc(OC)c3c(c2)OCCO3)cc1 | 16% | 24.3% | 36.5% |  | 24.8% | -24.2% (active) | 25.9% | -5.69% (active) | 63.7% | 8.57% (active)
17 | C[n+]1ccc(Nc2ccc(NC(=O)c3ccc(Nc4cc[n+](C)c5ccc(N)cc45)cc3)cc2)cc1 | 68.1% | 94.8% | 90.6% |  |  | 115% | 108% | 99.4% | 102% | 99.1%
18 | CC[C@H](C)C(=O)O[C@H]1C[C@@H](C)C=C2C=C[C@H](C)[C@H](CC[C@@H]3C[C@@H](O)CC(=O)O3)[C@H]21 | 71.8% | 61.9% | 87.2% |  | 55.9% | 102% | 94% | 32.1% | 96.7% | 83.7%
19 | S=C(c1ccccc1)N1CCN(c2cccc(Cl)c2)CC1 | 86.9% | 102% | 97.2% |  | 107% |  |  | 103% | 96.9% | 103%
20 | CC(NC(=O)C(C)Oc1ccc(Cl)cc1Cl)C(=O)O (stereo unspecified) | 125% | 107% | 95.7% |  | 84.8% |  |  | 96.7% | 108% | 
21 | Cc1cc2c(C#N)n3c(c2cc1C)C(=O)C(c1ccccc1)Oc1ccccc1-3 (stereo unspecified) | 29.6% | 23.6% | 48.6% |  | 48.8% | 25.3% | 46.2% | 25.8% | 15.2% | 39.6%
22 | COc1ccc(-c2noc(N)c2-c2cc(OC)c3c(c2)OCO3)cc1 | 7.65% (active) | 26.6% | 61.6% |  | 44.6% | -9.87% (active) | 21.4% | 9.7% (active) | 33.7% | 27.6%
23 | Cn1c(N)c(N=O)c(=O)[nH]c1=O | 83.9% | 104% | 106% |  | 107% | 112% |  | 103% | 98% | 115%
24 | CCCCCCCCCCC[C@@H](C[C@H]1OC(=O)[C@H]1CCCCCC)OC(=O)[C@@H](CC(C)C)NC=O | 0.857% (active) | 62.9% | 94.4% |  | 60.3% | 69% | 53.6% | 37.5% | 76.5% | 88.1%
25 | CCC(C)(C)C(=O)O[C@H]1C[C@@H](C)C=C2C=C[C@H](C)[C@H](CC[C@@H]3C[C@@H](O)CC(=O)O3)[C@H]21 | 62.7% | 48% | 87.1% |  | 28.8% |  | 42.4% | 25.5% | 92.1% | 70%
26 | CCCCCCCCCCCCCCCCCc1nccn1CCO | 82.3% | 80% | 71.4% |  | 68.5% |  | 83.4% | 59.9% | 47.1% | 94.6%
27 | Nc1ccc(S(=O)(=O)Nc2ncccn2)cc1 | 112% | 102% |  | 112% | 116% | 115% | 133% | 105% |  | 116%
28 | CC(C)(C)c1ccc(C(O)CCCN2CCC(C(O)(c3ccccc3)c3ccccc3)CC2)cc1 (stereo unspecified) | -38.8% (active) | -38.5% (active) | -20.7% (active) |  | 34.7% | -83.9% (active) |  | -46.6% (active) | -69.3% (active) | -48.9% (active)
29 | COc1cc([C@@H]2c3cc4c(cc3C(O[C@@H]3O[C@@H]5CO[C@@H](c6cccs6)OC5[C@H](O)[C@H]3O)C3COC(=O)[C@@H]32)OCO4)cc(OC)c1O (stereo partly specified) | -20.8% (active) | -43% (active) | -9.71% (active) |  | -5.65% (active) | -54% (active) | -3.69% (active) | 60.3% | -0.0776% (active) | 
